Screens from PubChem.
Most compounds without a hit are left out; they make up all but 2.1% or so of the library.
PfHsp90 yeast 2 – growth inhibition of PfHsp90-expressing yeast, primary screen, antimalarial PfHsp90 inhibitor project, S. cerevisiae, BacTiter-Glo luminescence, single point, set 2; BacTiter-Glo ATP, 48 h; yeast lacking PDR1 and PDR3 efflux regulators; inhibition, % at 9.4 µM; 310,000 compounds, 0.32% hits; AID 504621, 2011;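 active = every replicate shows inhibition above about 80%, whatever the replicate mean, limit read from the data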;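 note: 0% = DMSO neutral controls and 100% = 20 µM radicicol positive controls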
SIRT5 inh – SIRT5 desuccinylase inhibitors, primary screen, biochemical, fluorescence imaging, single point, set 5 | NAD-dependent protein deacylase sirtuin-5, mitochondrial (Homo sapiens), Q9NXA8 | Purified SirT5, succinyl-peptide AMC, trypsin-coupled fluorescence | inhibition, % at 15 µM | 330,000 compounds, 1.1% hits; in the data active = inhibition above about 15%
Target sequence (Q9NXA8 whole entry, looked up): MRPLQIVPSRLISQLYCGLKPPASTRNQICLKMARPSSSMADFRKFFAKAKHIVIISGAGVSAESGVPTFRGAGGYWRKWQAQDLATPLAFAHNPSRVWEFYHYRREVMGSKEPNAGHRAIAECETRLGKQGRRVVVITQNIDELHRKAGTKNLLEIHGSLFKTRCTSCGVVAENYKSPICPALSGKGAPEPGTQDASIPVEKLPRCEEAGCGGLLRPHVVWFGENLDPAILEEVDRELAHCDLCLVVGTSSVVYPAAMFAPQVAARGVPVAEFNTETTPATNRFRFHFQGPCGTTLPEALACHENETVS
NSD2 HMT inh – NSD2 histone methyltransferase inhibitors, primary screen, biochemical, AlphaScreen, single concentration, set 2; Histone-lysine N-methyltransferase NSD2 (Homo sapiens), O96028; NSD2 peptide methylation, 120 min; inhibition, % at 12.5 µM; 310,000 compounds, 0.54% hits; AID 743445, 2014; in the data active = inhibition above about 50%
Casp6 inh – human caspase-6 inhibitors, primary screen, biochemical, VEID-R110 fluorescence, single point, set 2; P55212; purified caspase-6, Z-VEID-R110 cleavage fluorescence; inhibition, % at 12.5 µM; 350,000 compounds, 0.53% hits;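 active = mean inhibition across replicates at least about 35%, with every replicate also reaching that limit, limit read from the data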;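 note: 0% = median of neutral control wells and 100% = no fluorescence left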
Target sequence (P55212 24-179 limits assumed): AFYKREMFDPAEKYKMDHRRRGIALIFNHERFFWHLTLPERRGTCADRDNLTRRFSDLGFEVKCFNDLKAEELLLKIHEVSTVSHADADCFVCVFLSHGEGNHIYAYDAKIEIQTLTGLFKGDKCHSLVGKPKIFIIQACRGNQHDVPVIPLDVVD
Target sequence (P55212 194-293 limits assumed): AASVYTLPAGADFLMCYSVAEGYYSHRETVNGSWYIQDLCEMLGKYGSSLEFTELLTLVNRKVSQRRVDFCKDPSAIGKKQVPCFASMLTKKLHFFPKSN
ARNT-TACC3 inh – disruptors of ARNT/TACC3 protein interaction, primary screen, biochemical, AlphaScreen, single concentration. Transforming acidic coiled-coil-containing protein 3 (Homo sapiens), Q9Y6A5. AlphaScreen His-ARNT PAS-B/GST-TACC3 binding, luminescence; TACC3 fragment carries E629A point mutation. inhibition, % at 9.99 µM. 390,000 compounds, 0.66% hits. AID 623870, 2012;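 active = mean inhibition of replicates at least 50% and at least half of replicates each reaching 50%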;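 note: 0% = complete ARNT plus TACC3 wells and 100% = ARNT alone without TACC3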
* hit, by the source's call; . = no result given.

SMILES	PfHsp90 yeast 2	SIRT5 inh	NSD2 HMT inh	Casp6 inh	ARNT-TACC3 inh
COCCn1c(SCc2ccccc2F)nc2ccccc2c1=O	-10	0	-5	-2	-8
NC1=C(Cl)C(=O)c2ccccc2C1=O	-31	-3	.	97*	31
COc1ccc(CC(=O)NCC2CCCN(Cc3ccccc3Cl)C2)cc1 (centres undefined)	3	17*	-1	-3	6
Cc1noc(C)c1NC(=O)Nc1ccc2c(c1)C(=O)N([C@@H](C)CO)C[C@@H](C)[C@@H](CN(C)Cc1ccc(C(=O)O)cc1)O2	.	-10	.	0	0
CCCOc1ccc(N/C=C/C(=O)c2ccc(OC)c(OC)c2)cc1	-2	17*	-3	-2	4
COCC#Cc1ccc2c(c1)O[C@H](CN(C)C)[C@H](C)CN([C@H](C)CO)S2(=O)=O	.	-1	.	0	-6
COC(=O)CN1C(=O)COc2ccc(S(=O)(=O)N3CCCCC3)cc21	.	.	-3	52*	.
C[C@H](CO)N1C[C@H](C)[C@H](CN(C)C(=O)Nc2ccc3c(c2)OCO3)Oc2ccc(NC(=O)Nc3ccc(C(F)(F)F)cc3)cc2C1=O	.	15*	.	-2	12
Cc1ccc(NC(=S)NC(=O)/C=C/c2ccco2)c(O)c1	-18	12	11	43*	3
C[C@H](CO)N1C[C@H](C)[C@@H](CN(C)C(=O)Cc2ccccc2)OCCCC[C@H](C)Oc2ccc(NC(=O)C3CCCCC3)cc2C1=O	.	.	.	.	0
C[C@@H]1CN([C@H](C)CO)C(=O)Cc2cc(NS(C)(=O)=O)ccc2O[C@@H]1CN(C)CC1CC1	.	17*	.	3	1
OC[C@H]1[C@@H](c2ccccc2)C2(CN(Cc3ccccc3)C2)N1Cc1ccncc1	.	-11	.	-4	.
Cc1ccnc(NCc2cccc3ccccc23)c1	-5	53*	2	5	-8
O=C(NC1CCCC1)C(c1ccccc1)N(C(=O)c1csnn1)C1CCCC1 (centres undefined)	-13	-2	-5	-1	-2
COc1cc2nc(Nc3ccc(C)c(Cl)c3)nc(N)c2cc1OC	17	1	-1	24	6
COc1ccc(NC(=O)O[C@H]2[C@H](OC(=O)Nc3ccccc3)[C@H](OC(=O)Nc3ccccc3)[C@@H](OC)O[C@@H]2CO)cc1	.	1	.	1	2
C[C@H](CO)N1C[C@H](C)[C@@H](CN(C)S(=O)(=O)c2cccs2)Oc2ncc(/C=C/c3ccccc3)cc2C1=O	.	4	.	6	-1
C[C@H](CO)N1C[C@H](C)[C@H](CN(C)S(=O)(=O)c2ccc(F)cc2)Oc2c(NC(=O)c3nc4ccccc4s3)cccc2C1=O	.	24*	.	1	15
CC(C)NC(=O)Nc1ccc2c(c1)C(=O)N([C@@H](C)CO)C[C@@H](C)[C@@H](CN(C)C(=O)NC(C)C)OCCCC[C@@H](C)O2	.	4	.	-3	-28
CCS(=O)(=O)Nc1ccc2c(c1)C(=O)N(C)[C@@H]1CC[C@H](CC(=O)N3CCN(C)CC3)O[C@@H]1CO2	.	-1	.	1	-8
CC(=O)N(C)C[C@H]1Oc2ncc(C3=CCCC3)cc2C(=O)N([C@H](C)CO)C[C@@H]1C	.	2	.	-2	1
COCC#Cc1ccc2c(c1)O[C@H](CN(C)CC1CCOCC1)[C@@H](C)CN([C@H](C)CO)S2(=O)=O	.	7	.	4	-6
Cc1c(C(=O)O)cccc1-n1c(C)cc(/C=N/Nc2ccc([N+](=O)[O-])cn2)c1C	10	16*	17	33	17
CN(C)C(=O)[C@H]1[C@H](CO)[C@H]2Cn3c(ccc(C4=CCCC4)c3=O)[C@H]2N1Cc1ccccn1	.	7	.	-1	13
COC1=C/C(=C/c2c(N)n3nc(CC(=O)N4CCCCC4)sc3nc2=O)C=CC1=O	-6	.	.	.	2
SMILES	PfHsp90 yeast 2	SIRT5 inh	NSD2 HMT inh	Casp6 inh	ARNT-TACC3 inh
CCC1CCCCN1C(=O)CSc1nc(N)cc(=O)[nH]1 (centres undefined)	-27	-2	-1	-2	-1
C[C@@H]1C=CCCO[C@]12C(=O)N(Cc1ccc(F)cc1)c1cccc(Br)c12	.	0	-1	-3	.
CCC(=O)Nc1ccc2c(c1)OC[C@H](C)N(Cc1cccc(F)c1)C[C@@H](C)[C@H](OC)CN(C)C2=O	.	20*	.	-4	-1
C[C@H](CO)N1C[C@H](C)[C@@H](CN(C)Cc2ccccc2)Oc2ccc(N(C)C)cc2C1=O	.	21*	.	2	-10
COc1cccc(/C=N/Nc2ccc([N+](=O)[O-])cn2)c1O	94*	-3	-1	1	12
COc1ccc(C(N)c2nccc3cc(OC)c(OC)cc23)cc1OC (centres undefined)	-14	.	.	.	72*
O=C(Nc1ccc2c(c1)[C@H]1C[C@H](CC(=O)N3CCCCC3)O[C@H](CO)[C@H]1O2)c1ccc2c(c1)OCO2	.	0	.	4	1
COc1cc2nc(=S)n(CCCN3CCOCC3)c(N)c2cc1OC	.	.	.	.	56*
CN(C)CCN(Cc1ccccc1)S(=O)(=O)c1ccc(-c2ccc(=O)[nH]n2)s1	-12	16*	.	-5	-23
c1ccc(-c2noc(-c3ccco3)n2)nc1	-1	.	0	.	.
C[C@@H]1CN([C@H](C)CO)C(=O)c2c(c3ccccc3n2C)-c2ccccc2CO[C@@H]1CN(C)Cc1cccc(F)c1	.	2	.	-1	.
O=C1/C(=C\c2ccco2)CCC/C1=C\c1ccco1	2	.	22	74*	.
C[C@@H]1CN([C@H](C)CO)C(=O)c2cccc(NS(=O)(=O)c3ccccc3)c2O[C@@H]1CN(C)Cc1ccc(-c2ccccc2)cc1	.	8	.	0	-7
C/C=C/c1ccc2c(c1)O[C@H](CN(C)C(=O)Nc1ccc(C(F)(F)F)cc1)[C@H](C)CN([C@H](C)CO)S2(=O)=O	.	12	.	-1	19
C[C@H]1CCCCO[C@@H](CN(C)C)[C@@H](C)CN([C@@H](C)CO)C(=O)c2cc(NC(=O)c3ccccc3)ccc2O1	.	4	.	-7	-2
CSc1nc(N)nc2c1ncn2CC(=O)NCC1CCCO1 (centres undefined)	9	31*	.	1	5
